Assay results from ChEMBL document CHEMBL3988442, “University of Dundee, Small-Polar-MMV Screening Library” (2021).
Screen size: about 48,000 compounds; about 13,000 (27%) showed an effect of 50% or more. The list shows a part of the results.

These compounds were tested on Wolbachia pipientis (assay: Anti-Wolbachia Cell-Based Screen). Settings: 5 µM.
Type: functional
Parameters: scale not given: in the data most compounds retested in dose-response had high values

Structure (SMILES)	Percent Effect
Cc1nccn1C1CCCN(C(=O)c2ccc(N3CCCC3)nn2)C1 (stereo not given)	-4.751%
Cc1nccn1C1CCCN(C(=O)c2cc(O)nc3ccccc23)C1 (stereo not given)	-15.61%
CC(C)NC(=O)NC[C@@]1(COc2cnccn2)C[C@@H](O)[C@@H](O)C1.Cl	-2.608%
O=C(NCC1CCCN(C(=O)NCCc2ccccc2)C1)c1ccco1 (stereo not given)	-12.18%
O=C(NCC1CC1)Nc1cccc(N2CCN(CC3CC3)CC2)c1	0.3476%
Cc1nn(C)c(Oc2ccc(Cl)cc2)c1CN1CCC(CN)C1 (stereo not given)	-7.014%
CC(C)Sc1ncccc1C(=O)NCc1cccc(N(C)C)c1	97.33%
Cc1cc(C(=O)N2C[C@@H]3CCCO[C@@H]3[C@H](N3CCOCC3)C2)c(C)[nH]1	5.404%
Cc1csc(C2(NC(=O)NCCN3CCOCC3)CCCC2)n1	-11.69%
Cc1nn(C)cc1S(=O)(=O)NCC(c1ccccc1Cl)N1CCCC1 (stereo not given)	87.53%
C=Cn1ncc(CN2C[C@@H]3C[C@@H](O)CN3C[C@@H]2Cc2ccccc2)c1C	135.2%
CC(C)c1cc2c(O)nc(CSCC(=O)NCc3ccncc3)nc2s1	17.11%
NCC(=O)N1CCCC(O)(CN2CCN(c3ccccc3)CC2)CC1 (stereo not given)	149.6%
Cc1nc(C)n(CC2CCCN2CC(=O)NCc2ccco2)n1 (stereo not given)	-10.96%
CC(C)OCCS(=O)(=O)N1CCN(Cc2cccn2C)CC1	-8.582%
CCCNC(=O)c1cccc2ncccc12	14.09%
CC(=O)N1CCN(C(=O)NCCCc2cn[nH]c2C)CC1	-4.106%
Cc1cnc(C(=O)N2CCCCC2c2ccc(CN(C)C)cc2)cn1 (stereo not given)	6.216%
Cc1ccc(C#N)c(N2CCC3(CCCN(C4CCOCC4)C3=O)C2)n1 (stereo not given)	93.97%
CC(C)C[C@@H]1N[C@H](C(=O)NC(C)C)Cc2c[nH]c3cccc1c23	-15.72%
COCc1ccc(C(=O)N2CCCN(C(=O)OCC(C)C)CC2)cc1	6.896%
CC(C)(C)c1n[nH]c(C2CN(C(=O)c3cnc[nH]3)CCO2)n1 (stereo not given)	97.58%
Cc1c(C2CCCN(C(=O)c3cccnc3)C2)n2c(nc1=O)CCC2 (stereo not given)	104.3%
Cn1cc(-c2csc(N3CCSCC3)n2)cn1	-8.104%
CN(Cc1nnc(C2CC2)n1C)C1CCN(CCc2ccccc2)C1 (stereo not given)	-2.973%

Structure (SMILES)	Percent Effect
CCOc1ncccc1C(=O)N1CCCC1Cn1cc(C)cn1 (stereo not given)	90.55%
Cc1ccsc1CN(C)Cc1nc2c(cnn2C)c(=O)[nH]1	5.162%
CCOC[C@@]12CCC[C@@H]1CN(C(=O)COc1ccccc1OC)C2	101.3%
CN1CCN(c2ncnc3c2CCN(C(=O)c2cccn2C)CC3)CC1	1.463%
CN1N=C(c2nc(Cc3cccc(Br)c3)no2)CCC1=O	-6.645%
O=C([C@@H]1CCCO1)N1CCC(Cn2cc(-c3ccsc3)nn2)CC1	-13.58%
CC(C)OC(=O)N1C[C@H]2CC[C@@H]1CN(C(=O)c1ccccc1)C2	-6.398%
O=C1N(C2CCOCC2)CCCC12CCN(c1ncccc1Cl)C2 (stereo not given)	119%
CC(C)c1cc(C(=O)N[C@H]2CN(C3CCOCC3)C[C@@H]2C2CC2)no1	-8.943%
CCc1nnc2n1CCN(Cc1csc(-c3cnn(C)c3)n1)C2	-17.9%
CCCNC(=O)c1cc(-c2ccn(C(C)C)n2)n2ccccc12	-14.06%
CC(O)CN1CCC(CNCc2ccc(C#N)cc2)CC1 (stereo not given)	2.816%
CN(Cc1ccc2c(c1)OCO2)Cc1cscn1	9.115%
CC(C)[C@H](NS(C)(=O)=O)C(=O)NCc1cc(-c2ccco2)nn1C	131.1%
CC(C)CN1CCO[C@H]2CCN(c3cnccn3)CC[C@@H]21.O=C(O)C(F)(F)F	107%
CC(CCc1ccccc1)NC(=O)CNCCCN(C)C.O=C(O)C(=O)O (stereo not given)	-3.27%
Cc1ccc(Nc2c(C#N)c(=O)n(C)c(=O)n2C)cc1F	8.024%
O=C(c1cnc(-c2cnccn2)s1)N1CCCC1Cn1cccn1 (stereo not given)	93.62%
Cc1sc(Br)cc1S(=O)(=O)NCc1ccccn1	-26.2%
O=C(NC1CCN(c2ncccn2)CC1)c1cc2c(cc1O)CCCC2	1.017%
COc1ccc(F)cc1C(C)NC(=O)Nc1nnc(C)s1 (stereo not given)	-6.536%
CCCn1ncnc1C(C)NC(=O)C1CCN(C(=O)C2CC2)CC1 (stereo not given)	-8.242%
CN(C)C(CNCc1nc(-c2ccsc2)no1)c1ccsc1 (stereo not given)	7.6%
CCN1C[C@H]2CCN(C(=O)Cc3cccc(OC)c3)CC[C@H]2S1(=O)=O	109.3%
CCC(=O)N1CCC(Cc2nccnc2Nc2ccccn2)CC1	7.091%

Structure (SMILES)	Percent Effect
COc1c(C2CCCN2Cc2csc(C(C)C)n2)c(C)nn1C (stereo not given)	4.743%
Cc1cc(=O)c2ccccc2n1CC1CCCN(C)C1 (stereo not given)	-3.698%
O=C(O)C(F)(F)F.O=C(c1cscn1)N1CCc2ncnc(-c3cccnc3)c2CC1	99.58%
CC(C)n1cc(C(=O)NCCCn2ccnc2)c2n[nH]c(=O)c-2c1	123.9%
CN(CCOc1ccccc1F)S(=O)(=O)CC1CCOCC1	2.029%
COc1ccc(C(=O)N2CCC3(CCC(=O)N(C(C)C)C3)CC2)cc1C	7.605%
COCCn1cc(NC(=O)C(C)CCc2ccccc2F)ccc1=O (stereo not given)	-6.604%
Cc1ccc(C(CNC(=O)c2cc(CC(C)C)nn2C)N(C)C)cc1 (stereo not given)	-5.66%
CCc1nc(N2CCN(Cc3ncccc3C)CC2)c2cnn(C)c2n1	1.339%
CN(CCC#N)C(=O)CN1CCCC1c1cccs1 (stereo not given)	-24.43%
N#Cc1cnn(-c2ccc(C(=O)N(C3CCCCC3)C3CC3)cc2)c1N	50.38%
CC1CCCN(CCCNC(=O)c2cn(C)nc2-c2cccnc2)C1 (stereo not given)	-7.015%
Cc1oc(C)c(C(=O)N2CCCN(Cc3cscn3)CC2)c1C	2.495%
CN1CCC(Cc2nc(-c3cnccn3)n(Cc3ccccc3)n2)CC1	21.66%
CCOCC(=O)NC(C)c1cc(C)ccc1C (stereo not given)	4.424%
CCn1cnnc1C1CCN(C(=O)c2ccccc2F)CC1	104.8%
CCCN1CCN(S(=O)(=O)c2ccccc2OC)[C@H]2CS(=O)(=O)C[C@H]21	-12.25%
Cc1nnsc1CN(C)C(=O)CN1CC2(CCNCC2)OC1=O	-6.607%
Cc1ccc(N2CCC3(CCN(Cc4nccs4)CC3)CC2)nn1	5.38%
Cc1ccc(S(N)(=O)=O)cc1C(=O)NC1CCN(C2CC2)CC1	102.7%
Cc1nn(-c2ccccc2)cc1C(=O)N1CCCN2CCCC2C1 (stereo not given)	6.19%
Cn1nnc2c1C(COCC1CC1)CN(C(=O)CC1=CCCCC1)C2 (stereo not given)	-19.61%
Cc1cccc(C(=O)N2CCCC2)c1NCC(=O)NC1(C#N)CCCC1	-7.992%
CN(CC1CC1)C(=O)c1cc2c(c(S(N)(=O)=O)c1)CCC2	-0.6394%
CC(Oc1ccccc1C(F)(F)F)C(=O)NCCNC(=O)C1CC1 (stereo not given)	-69.67%

Structure (SMILES)	Percent Effect
CCOC(=O)c1sc(NC(=O)C(C)C)c(C#N)c1C	157.4%
Cc1nn(C)cc1-c1cc(C(F)(F)F)n(CCCN)n1	117.1%
COc1cnc(N2CCC(Oc3ccccc3OC)(C(=O)O)CC2)nc1	-8.18%
CC(=O)Nn1c(C)cc(CN2CCC(C(=O)N3CCCC3)CC2)c1C	13.77%
Cc1ccc(-c2c(C(=O)NC3CCN(C)CC3)csc2C)cc1	4.532%
CCN(CCO)C(=O)Nc1ccc(OCCOC)nc1	0.2723%
Cc1cccnc1CN1CCN(C(=O)c2ccn(C(C)(C)C)c2)CC1	140.1%
CS(=O)(=O)N1CCc2[nH]cnc2C12CCN(C(=O)c1ccccc1)CC2	-3.54%
NC(=O)CCn1ccc(NC(=O)C2(c3ccc(F)cc3)CCC2)n1	-29.44%
COC(=O)CNC(=O)C12CCC(=O)N1c1cc(Cl)ccc1S2 (stereo not given)	-3.577%
O=C(NC1CC(=O)N(C2Cc3ccccc3C2)C1)c1ccsc1 (stereo not given)	-4.544%
COc1ccccc1C1CNC(=O)c2nc(-c3cnn(C)c3)[nH]c2C1 (stereo not given)	-3.18%
CCC(=O)Nc1ccc(C(C)Nc2nc3c(cnn3C)c(=O)[nH]2)cc1 (stereo not given)	-8.968%
CCC1CCC(N(Cc2cc(=O)n(C)c(=O)n2C)C2CC2)CC1 (stereo not given)	-6.586%
c1ccc(-c2nc(CN3CCn4c(nnc4C4CC4)C3)cs2)cc1	1.064%
COc1ccc(-c2ccc(C(=O)NCCCC(N)=O)c(F)c2)c(F)c1	-2.164%
CCCOc1ccc2c(c1)OCC(C(=O)NC(C)Cn1ccnc1)=C2 (stereo not given)	6.426%
O=C(CNCC1CCCN1c1cccnn1)NCCc1cccs1 (stereo not given)	4.052%
CCCc1nnc(NCCc2noc(C3CC3)n2)o1	133.3%
O=C(NCCC1CCCCO1)c1coc(COc2ccc(F)cc2)n1 (stereo not given)	-18.68%
CC1CCCCN1CCNC(=O)NCc1ccc(C#N)cc1F (stereo not given)	4.831%
Cc1csc(CNc2cccc(OCCN3CCCC3)c2)n1	-3.385%
CCN(C)CC1CCN(S(=O)(=O)c2cc(C)c(F)cc2Cl)C1 (stereo not given)	6.524%
Cc1nc2cc(C(=O)N3C[C@@H](C(=O)O)[C@H](c4ccncc4)C3)ccc2[nH]1	-0.783%
CCOC1COC2(CCN(c3cccc(C)n3)CC2)C1.O=C(O)C(F)(F)F (stereo not given)	89.3%
